# In ChEMBL document CHEMBL1201862, “PubChem BioAssay data set” (2004):
# The campaign covered roughly 54,000 sequences. About 2,800 (5.2%) were called active. No stated cut-off is given here; in the data, active = GI50 up to about 1.1 µM and inactive = higher. Only a sample is shown. Measured potencies and affinities stand elsewhere.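 A five-concentration, 48-hour dose response in 96-well plates underlies each endpoint, interpolated linearly between surrounding concentrations. Abbreviation: GI50, concentration required for 50% inhibition of growth.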
# Test system: NCI-H226
# Assay: NCI tumour cell line growth inhibition, 48 h
row,Substance,GI50 [µM]
1,"cis-Bis[[(trimethylsilyl)methyl]amino]tetrachloroplatinum(IV), CHEMBL2146191",13.6
2,"CISPLATIN, CHEMBL11359",5.05
3,"[Bis(aminomethyl)dimethylsilane]tetrachloroplatinum(IV), CHEMBL2146190",4.49
4,"[Bis(aminomethyl)tetramethylenesilane]tetrachloropaltinum(IV), CHEMBL2146189",8.18
5,"[Bis(aminomethyl)tetramethylenesilane]dichloropaltinum(II), CHEMBL2146205",32.9
6,"mu-(1,7-nanodiamine-N,N')bis-(cis-aminedichloroplatimum (II)), CHEMBL2146215",1.07
7,"[Bis(aminomethyl)pentamethylenesilane]dichloropaltinum(II), CHEMBL2146202",1.43
8,"[Bis(aminomethyl)ethylmethylsilane]tetrachloroplatinum(IV), CHEMBL2146192",5.75
9,"[Bis(aminomethyl)diethylsilane]tetrachloroplatinum(IV), CHEMBL2146203",1.5
10,"[Bis(aminomethyl)pentamethylenesilane]tetrachloropaltinum(IV), CHEMBL2146204",3.88
11,"[Bis(aminomethyl)dimethylsilane]dichloroplatinum (II), CHEMBL2146201",35.8
